The results in this text go back to PubChem BioAssay (NCATS).

Inconclusive results are not listed.

The nature of one test: qHTS Assay for Lipid Storage Modulators (AID 1519). The note with it: Drosophila S3 cells, BODIPY lipid droplet/cell ratio, laser cytometry; measured here: cell count channel max response; cells loaded with oleic acid. Put shortly:
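Cells seeded at 5,000 per well were treated with compounds over a concentration series and loaded with oleic acid (400 uM, as added). Lipid droplet fluorescence (488 nm excitation, 500-530 nm channel) was read by laser-scanning cytometry and normalized to 20 uM Triacsin C.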
For `COCCn1c(=O)c(-c2ccc(Cl)cc2)nc2cnc(OCc3ccccc3)nc21`, the max response is -2.09%.
As for `CN1CCN(c2ncncc2-c2ccccc2C(F)(F)F)CC1`, the max response is 25.9%.
For the compound `CN1CCN(c2ncnc3ccc(-c4ccccc4C#N)cc23)CC1`, the max response is -20.1%.
Same read-out and setting: for `N#CCCn1c(=O)c(-c2ccc(Cl)cc2)nc2cnc(OCc3ccccc3)nc21` the value was 8.68%; for `COc1ccc(Oc2ncc3nc(-c4cccs4)c(=O)n(CCC#N)c3n2)cc1`, 10.8%.
`Clc1ccccc1-c1nc(N2CCNCC2)c2ccccc2n1`: the max response is 7.62%.
`COCCn1c(=O)c(CCc2ccccc2)nc2cnc(N3CCN(C)CC3)nc21`: the max response was -2.68%.
In the case of `CN1CCN(c2ncc3nc(-c4cc(F)cc(F)c4)c(=O)n(-c4ccccc4)c3n2)CC1`, the max response was 13.7%.
For the compound `O=C(c1cc(C(F)(F)F)cc(C(F)(F)F)c1)N1CCC2(CC1)CCN(c1ccncc1)CC2`, the max response is -1.35%.
Regarding `O=c1cnc2cnc(N3CCNCC3)nc2n1Cc1ccc(F)cc1`, the max response was determined as 22.7%.
With `Cc1noc(C)c1-c1nc(N2CCNCC2)c2ccccc2n1`, the max response was found to be 11.4%.
In the case of `CN(C)c1ccc(-c2nccc(NCCN3CCOCC3)n2)cc1`, the max response was -10.5%.
On the same count and under the same terms, in the case of `O=C(c1cc(C(F)(F)F)cc(C(F)(F)F)c1)N1CCC2(CC1)CCN(c1ccccn1)CC2` it was 10.4%.
On the same count and under the same terms, for `Cn1c(=O)c(CCc2ccccc2)nc2cnc(OCc3ccccc3)nc21` the value was 13.9%.
Same read-out and setting: for `COc1ccc(-c2nc3cnc(N4CCNCC4)nc3n(-c3ccccc3)c2=O)cc1` the value was 10.3%.

Staying with this test, now noted: Drosophila S3 cells, BODIPY lipid droplet/cell ratio, laser cytometry; measured here: lipid channel max response; cells loaded with oleic acid.
With `COCCn1c(=O)c(-c2ccc(Cl)cc2)nc2cnc(OCc3ccccc3)nc21`, the max response was -15.5%.
`CN1CCN(c2ncncc2-c2ccccc2C(F)(F)F)CC1`: the max response came out at 29.8%.
Consider `CN1CCN(c2ncnc3ccc(-c4ccccc4C#N)cc23)CC1`, for which the max response was -16%.
On to `N#CCCn1c(=O)c(-c2ccc(Cl)cc2)nc2cnc(OCc3ccccc3)nc21`, for which the max response was 16.3%.
Consider `COc1ccc(Oc2ncc3nc(-c4cccs4)c(=O)n(CCC#N)c3n2)cc1`, for which the max response was 10.8%.
`Clc1ccccc1-c1nc(N2CCNCC2)c2ccccc2n1`: the max response worked out at 12%.
Consider `COCCn1c(=O)c(CCc2ccccc2)nc2cnc(N3CCN(C)CC3)nc21`, for which the max response stood at 4.85%.
The same measure, in the same setting: in the case of `CN1CCN(c2ncc3nc(-c4cc(F)cc(F)c4)c(=O)n(-c4ccccc4)c3n2)CC1` it was 14.9%; in that of `O=C(c1cc(C(F)(F)F)cc(C(F)(F)F)c1)N1CCC2(CC1)CCN(c1ccncc1)CC2`, 0.493%.
On to `O=c1cnc2cnc(N3CCNCC3)nc2n1Cc1ccc(F)cc1`, for which the max response came out at 28.6%.
`Cc1noc(C)c1-c1nc(N2CCNCC2)c2ccccc2n1`: the max response was 19.2%.
`CN(C)c1ccc(-c2nccc(NCCN3CCOCC3)n2)cc1`: the max response was -26.5%.
As to `O=C(c1cc(C(F)(F)F)cc(C(F)(F)F)c1)N1CCC2(CC1)CCN(c1ccccn1)CC2`, the max response was 1.85%.
Turning to `Cn1c(=O)c(CCc2ccccc2)nc2cnc(OCc3ccccc3)nc21`, the max response turned out to be 15.4%.
`COc1ccc(-c2nc3cnc(N4CCNCC4)nc3n(-c3ccccc3)c2=O)cc1`: the max response stood at 4.43%.
